Calls of active or inactive are those of the source. Rule for the calls: active = hit-call score of the fitted dose curve at least 0.9, where 1 is the maximum; inactive = score below 0.9.

A short description of assay [1]: ATG_GRE_CIS: Attagene CIS-FACTORIAL HepG2 Assay for human Glucocorticoid Response Elements (GRE) (AID 2282947). The note with it: HepG2 GRE cis-reporter, Attagene multiplex mRNA; actives raise or lower the signal. In a few lines:
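Reporter transcripts read by RT-PCR with capillary electrophoresis fluorescence after a 24 h chemical exposure of HepG2 cells transiently transfected with multiple cis-element reporter units. Gain or loss fitted against DMSO.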

Assay [2] is described as follows: ATG_ISRE_CIS: Attagene CIS-FACTORIAL HepG2 Assay for human Interferon Regulatory Factor 1 (IRF1) binding to an Interferon-Stimulated Response Element (ISRE) (AID 2282948). The conditions noted are these: HepG2 ISRE cis-reporter (Attagene), mRNA transcription readout; actives raise or lower the signal. In a few lines: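 Uses HepG2 liver cells transfected with cis-regulated reporters and measures mRNA 24 h post-dosing through RT-PCR, primer-extension labelling and capillary electrophoresis, with DMSO as negative control.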

Assay [3] can be described thus: ATG_M_32_CIS: Attagene CIS-FACTORIAL HepG2 Assay for M32 Transcription Factor (Internal Marker) (AID 2282949).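 Note: background control marker of the multiplexed CIS panel rather than a real target.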 The note with it: HepG2 Attagene cis-factorial M32 reporter, mRNA; actives raise or lower the signal. In a few lines: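 HepG2 human liver cells transiently transfected with cis-promoter-driven multiple reporter transcription units, dosed 24 h. Reporter mRNA quantified by RT-PCR, FAM-labelled primer extension, HpaI digest and capillary electrophoresis; bidirectional fit versus DMSO baseline.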

Assay [4] can be described thus: ATG_M_06_CIS: Attagene CIS-FACTORIAL HepG2 Assay for M06 Transcription Factor (Internal Marker) (AID 2282950). The conditions noted are these: HepG2 Attagene CIS-FACTORIAL M06 internal marker reporter; actives raise or lower the signal. In a few lines: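 Measured 24 h post-dosing in transiently transfected HepG2 cells, this internal-marker endpoint reports reporter mRNA via RT-PCR with fluorescent primer extension and capillary electrophoresis. DMSO served as negative control and baseline for bidirectional fitting.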

For assay [5], the target named is Hypoxia-inducible factor 1-alpha (Homo sapiens) (UniProt Q16665). Nature of the assay: ATG_HIF1a_CIS: Attagene CIS-FACTORIAL HepG2 Assay for human Hypoxia Inducible Factor 1 (HIF1A) (AID 2282951). The conditions noted are these: HepG2 Attagene cis-factorial HIF1a reporter transcription; actives raise or lower the signal. In a few lines:
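HepG2 cells transiently transfected with multiplexed cis-promoter reporter units; reporter mRNA read 24 h after dosing by RT-PCR, 6-FAM primer-extension labelling, HpaI digestion and capillary electrophoresis. Bidirectional fit versus DMSO baseline.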

In assay [6] the target is Hepatocyte nuclear factor 6 (Homo sapiens) (UniProt Q9UBC0). Briefly: ATG_HNF6_CIS: Attagene CIS-FACTORIAL HepG2 Assay for human Hepatocyte Nuclear Factor 6 (HNF6) (AID 2282952). The note with it: HepG2 Attagene cis-factorial HNF6 reporter transcription; actives raise or lower the signal. In a few lines: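 First, HepG2 cells were transfected with the multiplexed cis reporter library and dosed with chemical for 24 h. Next, RNA was reverse-transcribed, PCR-amplified and fluorescently labelled. Finally, HpaI-digested fragments were read by capillary electrophoresis.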
Sequence of Hepatocyte nuclear factor 6 (Homo sapiens) (Q9UBC0 whole entry, looked up, the tested form may be a part): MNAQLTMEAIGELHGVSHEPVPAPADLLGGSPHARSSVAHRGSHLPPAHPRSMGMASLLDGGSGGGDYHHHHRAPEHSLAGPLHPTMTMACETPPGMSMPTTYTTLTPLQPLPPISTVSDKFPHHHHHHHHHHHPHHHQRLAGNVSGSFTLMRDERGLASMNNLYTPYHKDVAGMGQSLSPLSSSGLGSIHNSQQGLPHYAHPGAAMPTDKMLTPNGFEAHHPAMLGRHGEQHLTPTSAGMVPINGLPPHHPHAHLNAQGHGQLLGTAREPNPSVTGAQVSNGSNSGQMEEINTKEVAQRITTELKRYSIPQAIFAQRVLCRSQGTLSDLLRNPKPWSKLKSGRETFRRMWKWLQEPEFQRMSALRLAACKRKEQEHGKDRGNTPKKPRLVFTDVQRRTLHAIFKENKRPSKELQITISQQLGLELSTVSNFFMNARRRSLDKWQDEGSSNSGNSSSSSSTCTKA

For assay [7], the target named is Heat shock factor protein 1 (Homo sapiens) (UniProt Q00613). Briefly: ATG_HSE_CIS: Attagene CIS-FACTORIAL HepG2 Assay for human Heat Shock Transcription Factor 1 (HSE) (AID 2282953). The conditions noted are these: HepG2 HSE cis-reporter, Attagene RNA transcription; actives raise or lower the signal. In a few lines: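 Reporter mRNA induction in HepG2 is measured 24 h after dosing, using transiently transfected multiplexed cis-regulated reporter units. Signal comes from capillary electrophoresis of labelled RT-PCR products, with DMSO as negative control.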
Sequence of Heat shock factor protein 1 (Homo sapiens) (Q00613 whole entry, looked up): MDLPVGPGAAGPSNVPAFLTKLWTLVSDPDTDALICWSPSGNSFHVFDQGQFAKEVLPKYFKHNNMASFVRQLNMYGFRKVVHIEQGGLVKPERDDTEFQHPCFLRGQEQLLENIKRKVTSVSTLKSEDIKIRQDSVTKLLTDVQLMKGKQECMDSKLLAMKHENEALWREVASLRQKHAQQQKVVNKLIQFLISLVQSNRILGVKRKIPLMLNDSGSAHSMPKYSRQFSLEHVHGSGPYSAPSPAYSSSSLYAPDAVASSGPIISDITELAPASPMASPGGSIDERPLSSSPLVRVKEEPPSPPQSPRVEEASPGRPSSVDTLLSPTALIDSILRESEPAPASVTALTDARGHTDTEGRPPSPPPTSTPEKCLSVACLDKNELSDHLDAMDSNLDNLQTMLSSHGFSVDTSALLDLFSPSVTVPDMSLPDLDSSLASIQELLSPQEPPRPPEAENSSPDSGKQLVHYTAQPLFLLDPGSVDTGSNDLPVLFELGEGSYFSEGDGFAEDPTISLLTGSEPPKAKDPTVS

Assay [8] can be described thus: ATG_MRE_CIS: Attagene CIS-FACTORIAL HepG2 Assay for human Metal Responsive Element (MRE) (AID 2282954). The note with it: HepG2 MRE cis-reporter transcription, Attagene multiplex; actives raise or lower the signal. In a few lines:
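Endogenous MRE-dependent transcription read as reporter mRNA in transiently transfected human HepG2 cells at 24 h. RNA reverse-transcribed, PCR-amplified, labelled and resolved by capillary electrophoresis; gain or loss relative to DMSO.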

Assay [9] concerns the target Paired box protein Pax-6 (Homo sapiens) (UniProt P26367). Briefly: ATG_Pax6_CIS: Attagene CIS-FACTORIAL HepG2 Assay for human Paired Box 6 (PAX6) (AID 2282956). The conditions noted are these: HepG2 CIS-FACTORIAL PAX6 reporter transcription, RNA readout; actives raise or lower the signal. In a few lines: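 DMSO-referenced bidirectional fits of reporter mRNA fluorescence; HepG2 with transient cis-promoter MRTUs, 24 h post-dose, RT-PCR plus capillary electrophoresis detection.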

Assay [10] is described as follows: ATG_PXRE_CIS: Attagene CIS-FACTORIAL HepG2 Assay for human Pregnane X Receptor Element (PXRE) (AID 2282957). The conditions noted are these: HepG2 Attagene CIS-FACTORIAL PXRE reporter, mRNA; actives raise or lower the signal. In a few lines:
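After a 24 h chemical incubation, total RNA from transfected HepG2 cells was reverse-transcribed and reporter cDNA amplified, FAM-labeled, HpaI-digested and sized by capillary electrophoresis. DMSO served as baseline for bidirectional curve fitting.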

The nature of assay [11]: ATG_PPRE_CIS: Attagene CIS-FACTORIAL HepG2 Assay for human Peroxisome Proliferator-activated Response Element (PPRE) (AID 2282958). The conditions noted are these: HepG2 PPRE cis-element reporter, Attagene transcription factor profiling; actives raise or lower the signal. In a few lines: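 HepG2 cells transiently transfected with multiplexed cis-element reporter units measure endogenous transcription factor activity. After 24 h compound exposure, reporter mRNA is quantified by RT-PCR, 6-FAM labeling, HpaI digestion and capillary electrophoresis; bidirectional fits are made against DMSO baseline.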

The nature of assay [12]: ATG_RORE_CIS: Attagene CIS-FACTORIAL HepG2 Assay for human RAR-related Orphan Receptor Element (RORE) (AID 2282959). The conditions noted are these: HepG2 Attagene cis-factorial RORE reporter, mRNA; actives raise or lower the signal. In a few lines: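 HepG2 cells transiently transfected with multiple cis-element reporter transcription units, exposed to chemical for 24 h. Reporter mRNA quantified by RT-PCR, 6-FAM primer-extension labeling, HpaI digestion and capillary electrophoresis; bidirectional fit versus DMSO baseline.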

Assay [13] is described as follows: ATG_Sox_CIS: Attagene CIS-FACTORIAL HepG2 Assay for human SRY-box transcription factor (SOX) (AID 2282960). The note with it: HepG2 Attagene cis-factorial SOX reporter, mRNA; actives raise or lower the signal. In a few lines:
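HepG2 cells transiently transfected with cis-element-driven multiple reporter transcription units, dosed 24 h; reporter mRNA measured by RT-PCR, FAM labelling, HpaI digestion and capillary electrophoresis. Bidirectional fit versus DMSO baseline.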

In assay [14] the target is Transcription factor Sp1 (Homo sapiens) (UniProt P08047). Nature of the assay: ATG_Sp1_CIS: Attagene CIS-FACTORIAL HepG2 Assay for human Specificity Protein 1 (Sp1) (AID 2282961). The note with it: HepG2 Sp1 cis-reporter transcription, actives raise or lower the signal. In a few lines: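 HepG2 cells transiently transfected with multiple reporter transcription units driven by cis-regulatory elements; Sp1-responsive reporter mRNA measured 24 h after dosing by RT-PCR and capillary electrophoresis fluorescence, fitted bidirectionally against DMSO baseline.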
Sequence of Transcription factor Sp1 (Homo sapiens) (P08047 whole entry, looked up): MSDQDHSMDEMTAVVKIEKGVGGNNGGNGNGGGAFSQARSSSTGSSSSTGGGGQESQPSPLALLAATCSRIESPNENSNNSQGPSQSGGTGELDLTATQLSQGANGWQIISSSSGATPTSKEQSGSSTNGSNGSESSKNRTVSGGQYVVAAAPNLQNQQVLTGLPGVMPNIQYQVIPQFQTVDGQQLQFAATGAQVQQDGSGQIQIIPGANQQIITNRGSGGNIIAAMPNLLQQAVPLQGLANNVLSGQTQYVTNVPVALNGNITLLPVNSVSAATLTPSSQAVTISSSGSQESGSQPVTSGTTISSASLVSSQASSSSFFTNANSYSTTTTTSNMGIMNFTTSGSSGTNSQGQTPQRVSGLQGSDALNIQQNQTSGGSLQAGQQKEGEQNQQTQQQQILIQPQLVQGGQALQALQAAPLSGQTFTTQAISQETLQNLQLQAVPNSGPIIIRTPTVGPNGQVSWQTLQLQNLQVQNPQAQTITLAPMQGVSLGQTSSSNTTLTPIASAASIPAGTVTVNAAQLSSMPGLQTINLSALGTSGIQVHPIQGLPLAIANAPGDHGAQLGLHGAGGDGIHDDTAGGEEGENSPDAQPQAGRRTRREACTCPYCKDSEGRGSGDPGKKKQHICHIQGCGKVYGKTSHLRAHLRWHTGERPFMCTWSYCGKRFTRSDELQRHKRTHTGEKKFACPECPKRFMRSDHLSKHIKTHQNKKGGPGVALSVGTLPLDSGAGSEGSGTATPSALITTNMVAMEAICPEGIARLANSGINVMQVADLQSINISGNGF

The nature of assay [15]: ATG_SREBP_CIS: Attagene CIS-FACTORIAL HepG2 Assay for human Sterol Regulatory Element Binding (SREBP) (AID 2282962). The conditions noted are these: HepG2 Attagene cis-factorial SREBP reporter, mRNA; actives raise or lower the signal. In a few lines: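 In this cis-format assay, HepG2 liver cells express reporters controlled by promoter elements responsive to native transcription factors. Exposure lasts 24 h; reporter mRNA fluorescence from capillary electrophoresis gives the signal, fitted bidirectionally against DMSO.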

Assay [16] addresses Signal transducer and activator of transcription 3 (Homo sapiens) (UniProt P40763). Nature of the assay: ATG_STAT3_CIS: Attagene CIS-FACTORIAL HepG2 Assay for human Signal Transducer and Activator of Transcription 3 (STAT3) (AID 2282963). The note with it: HepG2, Attagene cis-factorial STAT3 reporter transcription; actives raise or lower the signal. In a few lines:
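Readout is reporter transcript quantified by RT-PCR and capillary electrophoresis, with 6-FAM primer extension and HpaI digestion. Total RNA is taken 24 h after dosing transiently transfected HepG2 carrying cis-regulated reporter units. Bidirectional fit against DMSO.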

A short description of assay [17]: ATG_TA_CIS: Attagene CIS-FACTORIAL HepG2 Assay for human TA Basal Promoter (AID 2282964). The note with it: HepG2 Attagene CIS-factorial TA basal promoter reporter; actives raise or lower the signal. In a few lines: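 Cis-factorial format in HepG2: reporters report endogenous factors, not chimeric Gal4 fusions. After 24 h treatment, reporter transcripts were measured by RT-PCR-capillary electrophoresis fluorescence, analysed bidirectionally versus DMSO.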

The nature of assay [18]: ATG_TCF_b_cat_CIS: Attagene CIS-FACTORIAL HepG2 Assay for human T-Cell-Factor with beta-catenin (TCF/b-cat) (AID 2282965). The note with it: HepG2 TCF/beta-catenin cis-reporter transcription, actives raise or lower the signal. In a few lines:
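Measured: reporter mRNA in HepG2 transiently transfected with cis-promoter reporter units, 24 h after chemical addition. Fitting was bidirectional, DMSO as negative control.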

A short description of assay [19]: ATG_PBREM_CIS: Attagene CIS-FACTORIAL HepG2 Assay for human Phenobarbital-responsive Enhancer Module (PBREM) (AID 2282955). The conditions noted are these: HepG2 PBREM cis-reporter, Attagene multiplexed transcription; actives raise or lower the signal. In a few lines:
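HepG2 cells transiently transfected with multiple cis-regulated reporter transcription units; endogenous factor activity at the PBREM element measured as reporter mRNA 24 h after dosing, via RT-PCR and capillary electrophoresis of fluorescent fragments; bidirectional fitting versus DMSO.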

Sequence of Signal transducer and activator of transcription 3 (Homo sapiens) (P40763 whole entry, looked up): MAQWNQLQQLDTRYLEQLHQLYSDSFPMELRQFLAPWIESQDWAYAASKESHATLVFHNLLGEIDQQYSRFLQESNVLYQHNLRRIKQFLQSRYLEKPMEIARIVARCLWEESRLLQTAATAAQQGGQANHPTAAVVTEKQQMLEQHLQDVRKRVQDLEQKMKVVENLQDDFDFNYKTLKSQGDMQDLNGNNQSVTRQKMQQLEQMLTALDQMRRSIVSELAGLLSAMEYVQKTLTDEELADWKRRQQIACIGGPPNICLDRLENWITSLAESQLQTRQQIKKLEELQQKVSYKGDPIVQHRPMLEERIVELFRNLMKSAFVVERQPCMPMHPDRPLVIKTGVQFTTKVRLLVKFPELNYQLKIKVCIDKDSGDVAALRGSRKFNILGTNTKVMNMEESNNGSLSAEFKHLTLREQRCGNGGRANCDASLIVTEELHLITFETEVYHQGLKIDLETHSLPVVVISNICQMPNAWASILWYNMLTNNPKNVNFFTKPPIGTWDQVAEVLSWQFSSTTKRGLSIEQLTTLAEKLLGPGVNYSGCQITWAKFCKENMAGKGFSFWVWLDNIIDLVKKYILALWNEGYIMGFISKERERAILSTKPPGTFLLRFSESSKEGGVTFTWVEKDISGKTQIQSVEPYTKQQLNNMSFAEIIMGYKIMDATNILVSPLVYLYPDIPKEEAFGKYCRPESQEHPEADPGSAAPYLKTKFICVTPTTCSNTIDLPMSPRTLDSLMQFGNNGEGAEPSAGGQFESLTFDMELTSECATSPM
Sequence of Paired box protein Pax-6 (Homo sapiens) (P26367 whole entry, looked up): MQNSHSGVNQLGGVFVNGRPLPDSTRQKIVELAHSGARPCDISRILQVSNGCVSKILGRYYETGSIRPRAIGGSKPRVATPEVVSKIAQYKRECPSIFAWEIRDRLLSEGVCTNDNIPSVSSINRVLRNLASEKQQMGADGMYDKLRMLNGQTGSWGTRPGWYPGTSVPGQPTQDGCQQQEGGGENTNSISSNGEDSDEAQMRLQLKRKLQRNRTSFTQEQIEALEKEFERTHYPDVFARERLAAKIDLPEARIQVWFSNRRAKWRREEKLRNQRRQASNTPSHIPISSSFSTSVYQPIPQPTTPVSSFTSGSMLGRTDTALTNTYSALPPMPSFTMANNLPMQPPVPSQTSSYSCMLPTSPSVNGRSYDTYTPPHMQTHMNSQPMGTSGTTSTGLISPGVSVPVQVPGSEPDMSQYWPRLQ
Sequence of Hypoxia-inducible factor 1-alpha (Homo sapiens) (Q16665 whole entry, looked up): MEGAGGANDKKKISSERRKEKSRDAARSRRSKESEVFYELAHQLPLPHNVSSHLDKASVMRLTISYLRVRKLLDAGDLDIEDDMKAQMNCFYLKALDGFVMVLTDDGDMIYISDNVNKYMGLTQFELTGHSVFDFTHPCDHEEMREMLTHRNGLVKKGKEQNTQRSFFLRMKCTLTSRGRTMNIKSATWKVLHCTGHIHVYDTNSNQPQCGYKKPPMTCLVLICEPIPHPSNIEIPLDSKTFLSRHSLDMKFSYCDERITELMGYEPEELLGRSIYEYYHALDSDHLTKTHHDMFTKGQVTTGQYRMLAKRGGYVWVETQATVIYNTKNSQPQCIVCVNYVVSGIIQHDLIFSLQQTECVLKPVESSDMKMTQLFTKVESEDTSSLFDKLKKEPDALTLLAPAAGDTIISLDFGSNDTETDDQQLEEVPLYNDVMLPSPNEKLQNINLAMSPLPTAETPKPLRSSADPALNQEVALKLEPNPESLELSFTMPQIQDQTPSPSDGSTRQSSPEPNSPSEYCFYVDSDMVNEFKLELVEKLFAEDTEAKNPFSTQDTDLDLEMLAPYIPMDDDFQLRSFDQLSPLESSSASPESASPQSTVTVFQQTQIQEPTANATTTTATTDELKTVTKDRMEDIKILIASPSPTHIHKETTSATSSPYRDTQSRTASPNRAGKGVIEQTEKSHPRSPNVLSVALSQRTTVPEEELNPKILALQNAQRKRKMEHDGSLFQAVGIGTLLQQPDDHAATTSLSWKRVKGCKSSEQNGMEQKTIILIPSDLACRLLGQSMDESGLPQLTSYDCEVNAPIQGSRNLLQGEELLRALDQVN

With `Cc1cccc(OCCOc2cccc(C)c2)c1`, the outcome in [1], in [2], in assay [3], in [4], in assay [5] and in assay [6] was inactive. Further, the compound was classed as inactive in assay [7], in [8], in assay [9], in [10], in assay [11] and in assay [12]. Also, the compound was called inactive in assay [13], in assay [14], in assay [15], in assay [16], in assay [17] and in [18].

On to `CC(C)C1=CC2=CC[C@@H]3[C@](C)(CCC[C@@]3(C)C(=O)O)[C@H]2CC1`, for which the concentration at half-maximal activity (AC50) (usually the concentration giving half of the maximal activity seen) in [1] is 119 µM (active); in assay [5], 100 µM (active); in assay [7] it was 145 µM (active); in assay [8], 106 µM (active); in assay [9] it was 71.2 µM (active); in assay [10], 1.33 µM (active). For the same compound, the AC50 in [12] is 43.1 µM (active); in assay [13] it was 169 µM (active); in assay [15] it was 25.9 µM (active); in assay [17], 89.6 µM (active). Further, the result in assay [2], in [3], in assay [4], in [6], in assay [11] and in [14] was inactive. Besides, the compound was classed as inactive in assay [16] and in [18].

As to `CC(C)(C)C1CCCCC1=O` (centres undefined), the compound was classed as inactive in assay [1], in [2], in [3], in assay [4], in assay [5] and in assay [6]. Also, the result in assay [7], in [8], in [19], in assay [9], in assay [12] and in assay [13] was inactive. Moreover, the result in [14], in assay [15], in assay [16], in [17] and in assay [18] was inactive. For the same compound, the AC50 in [10] is 76.6 µM (active).

With `CC1OC1C1CCC2(C)OC2C1` (centres undefined), the outcome in assay [1], in [2], in assay [3], in assay [4], in assay [5] and in assay [6] was inactive. Further, the outcome in assay [7], in [8], in [19], in [9], in assay [12] and in [14] was inactive. For the same compound, the call in assay [15], in assay [16], in [17] and in assay [18] was inactive. Moreover, the AC50 in [10] was 36.7 µM (active).

For `FC(F)(F)C(=NOCC1OCCO1)c1ccc(Cl)cc1`, the compound was classed as inactive in assay [1], in assay [2], in assay [3], in [4], in assay [5] and in assay [6]. Further, the compound was classed as inactive in assay [7], in assay [19], in assay [9], in [12], in assay [13] and in assay [14]. The result in assay [15], in assay [16] and in [18] was inactive. The AC50 in assay [8] was 100 µM (active); in assay [10] it was 12.1 µM (active); in assay [11] it was 130 µM (active).

In the case of `O=C1c2ccccc2C(=O)C1c1nc2ccccc2c(Br)c1O`, the outcome in [1], in assay [2], in [3], in assay [4], in assay [6] and in [7] was inactive. For the same compound, the outcome in [8], in assay [9], in assay [11], in assay [12], in [13] and in assay [14] was inactive. For the same compound, the result in [15], in [16], in assay [17] and in assay [18] was inactive. Moreover, the AC50 in assay [5] is 4.92 µM (active); in assay [10], 5.42 µM (active).

`CCCCCCOc1cc(C)c(O)c(C)c1C`: the result in assay [1], in assay [2], in assay [3], in assay [4], in assay [5] and in assay [6] was inactive. In addition, the compound was called inactive in assay [7], in assay [9], in [12], in assay [13], in assay [14] and in assay [16]. Besides, the compound was called inactive in assay [17] and in assay [18]. The figures for the AC50 in assay [8], in assay [19] and in assay [10] were 18.2 µM (active), 11.1 µM (active) and 3.01 µM (active), respectively.

The values are drawn from PubChem BioAssay (EPA / NIEHS).
